# NOMO-1 viab = NOMO-1 AML cell viability reduction, primary screen, STK33 inhibitor project, CellTiter-Glo luminescence; NOMO-1 AML viability, 72 h; 37,000 tested, 7.5% active; inhibition, % (no concentration beside the values); in the data active means inhibition above about 80%; inconclusive means no clear call, values can overlap the other calls
# Shh pathway inh = Hedgehog pathway signaling inhibitors, primary screen, luminescence, Shh-LIGHT2 cells, Gli-luciferase; Shh-LIGHT2 Gli-luciferase reporter, 30 h; inhibition, % (no concentration beside the values); 22,000 tested, 2.1% active;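 active means mean inhibition across valid replicates above about 65%, limit read from the data; inconclusive means mean under the limit, yet half or more replicates past it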;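 further: pathway switched on by Shh-conditioned medium diluted 1 in 25 in low serum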
# MITF inh = inhibitors of MITF, primary screen, MITF inhibitor project, cell-based, luminescence; inhibition, % (concentration not given with the values); AID 2240, 2010; TRPM1 promoter luciferase, 24 h; 37,000 tested, 0.28% active; in the data active means inhibition above about 85%; inconclusive means no clear call, values can overlap the other calls; inactive means below about 68%;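 further: human melanocyte line stably carrying TRPM1 promoter luciferase reporter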
# Numbers stand for hits; 0 = inactive; ? = inconclusive; - = no result shown. Most compounds without a hit are left out; they make up all but 7.9% or so of the library.
SMILES,NOMO-1 viab,Shh pathway inh,MITF inh
CCC(=O)OC1(C(=O)CCl)[C@@H](C)C[C@H]2[C@@H]3CCC4=CC(=O)C=C[C@]4(C)[C@@]3(F)[C@@H](O)C[C@@]21C (stereo not given in full),0,0,0
C[C@@H]1CCCCO[C@@H](CN(C)C(=O)Nc2ccc(C(F)(F)F)cc2)[C@@H](C)CN([C@H](C)CO)C(=O)c2cc(NC(=O)c3ccccc3)ccc2O1,91,0,0
C[C@@H]1CN([C@H](C)CO)C(=O)Cc2cc(NS(=O)(=O)c3ccc(F)cc3)ccc2O[C@H]1CN(C)Cc1ccccc1,0,0,0
COc1ccc(C)cc1S(=O)(=O)N1CCC(C(=O)Nc2cccc(C(C)=O)c2)CC1,0,-,0
COc1ccc(CCNC(=O)C2CCCCC2)cc1OC,0,-,0
COc1ccc(NC(=O)Nc2cccc3c2O[C@@H](CN(C)C)[C@@H](C)CN([C@@H](C)CO)C3=O)cc1,0,0,0
COc1cc(CNCc2ccccc2)cc(I)c1OCC#N,0,-,0
O=C(O[C@H]1[C@H](Oc2ccccc2COC(=O)C2(O)C=CCCC2=O)O[C@H](CO)[C@@H](O)[C@@H]1O)c1ccccc1 (stereo not given in full),120.6,0,0
C[C@@H]1CCCCO[C@H](CN(C)CC2CCCCC2)[C@@H](C)CN([C@H](C)CO)C(=O)c2cc(NC(=O)Nc3ccccc3)ccc2O1,?,-,0
COc1ccc(CN(C)C[C@@H]2Oc3ccc(NC(=O)Nc4ccccc4)cc3CC(=O)N([C@@H](C)CO)C[C@@H]2C)cc1,0,-,0
C[C@H]1CN([C@@H](C)CO)C(=O)c2cc(NC(=O)Nc3ccccc3)ccc2O[C@@H]1CN(C)C(=O)Nc1ccc(C(F)(F)F)cc1,0,0,0
O=C(CSc1nnc(-c2ccncc2)n1-c1ccc(F)cc1)c1ccc(Cl)cc1,0,-,0
COc1ccc(C)cc1NC(=O)CN(C1CCCCC1)S(=O)(=O)c1ccc(Cl)cc1,0,-,0
C[C@@H]1CN([C@H](C)CO)C(=O)c2cc(NC(=O)Cn3cnnn3)ccc2O[C@@H]1CN(C)S(=O)(=O)c1ccccc1,0,0,0
Cc1cnn(CCCNC(=O)c2cc(-c3cccnc3)nc3ccc(Cl)cc23)c1,0,-,0
Cc1ccc(S(=O)(=O)NCCSc2nnc(Nc3ccccc3)s2)cc1,0,-,0
C[C@@H]1CN([C@H](C)CO)C(=O)Cc2cc(NS(=O)(=O)c3ccc(F)cc3)ccc2O[C@@H]1CN(C)CC1CCCCC1,0,0,0
COc1ccc(NC(=O)N(C)C[C@@H]2Oc3ccc(NC(=O)Cn4cnnn4)cc3C(=O)N([C@@H](C)CO)C[C@@H]2C)cc1,0,0,0
CN1C(=O)[C@@]2(Cc3ccccc3)SSS[C@]1(CO)C(=O)N2C,108.4,70.2,91.0
C[C@@H]1CN([C@@H](C)CO)C(=O)c2cccc(NC(=O)Nc3ccccc3)c2O[C@H]1CN(C)Cc1ccc(-c2ccccc2)cc1,93,0,0
C(=Nc1cccc2ccccc12)c1c[nH]c2ccccc12,0,0,0
COc1ccc(CN(C)C[C@@H]2Oc3ccc(NC(=O)Nc4ccccc4)cc3CC(=O)N([C@H](C)CO)C[C@H]2C)cc1,0,0,0
CS(=O)(=O)N(CC(=O)Nc1cccc(Cl)c1Cl)c1cc(Cl)c(Cl)cc1Cl,0,-,0
CC(C)(C)c1cc(/C=C(\C#N)C(N)=S)cc(C(C)(C)C)c1O,117.7,105.9,90.8
COc1ccc(OC)c(/C=C/C(=O)O)c1,0,0,0
SMILES,NOMO-1 viab,Shh pathway inh,MITF inh
Cc1cccc(NC(=O)c2cccc(C(=O)Nc3cccc(C)c3)c2)c1,0,0,0
C[C@@H]1CCCCO[C@@H](CN(C)S(=O)(=O)c2cccs2)[C@@H](C)CN([C@H](C)CO)C(=O)c2cc(NS(=O)(=O)c3cccs3)ccc2O1,0,-,0
CCn1c(=NC(=O)c2ccc(S(=O)(=O)N(C)C)cc2)sc2ccccc21,87,0,0
CC1CCc2c(sc3ncn(CC(=O)Nc4ccccc4C(F)(F)F)c(=O)c23)C1 (stereo not given),0,-,0
COc1ccc(NC(=O)Nc2ccc3c(c2)CC(=O)N([C@@H](C)CO)C[C@@H](C)[C@@H](CN(C)Cc2ccc(C(=O)Nc4ccccc4N)cc2)O3)cc1,86,-,0
CCCC1=C(C(=O)OCC)C(c2cccnc2)n2ncnc2N1 (stereo not given),0,-,0
C[C@@H]1O[C@@H](O[C@@H]2CC[C@@]3(C)C(CC[C@]4(C)C3CC=C3[C@@H]5CC(C)(C)CC[C@]5(C(=O)O[C@@H]5O[C@H](CO)[C@@H](O)[C@H](O)[C@H]5O)CC[C@]34C)[C@]2(C)CO)[C@H](O)[C@H](O[C@@H]2OC[C@@H](O)[C@H](O)[C@H]2O)[C@H]1O (stereo not given in full),0,0,0
CNC[C@@H]1Oc2c(NC(=O)c3cc(C)nn3C)cccc2C(=O)N([C@H](C)CO)C[C@@H]1C,0,0,0
CCC(=O)N(Cc1cc2ccccc2[nH]c1=O)c1cccc(C)c1,0,-,0
C[C@H](CO)N1C[C@H](C)[C@H](CN(C)Cc2ccc(C(=O)Nc3ccccc3N)cc2)Oc2ccc(NS(=O)(=O)c3ccc(F)cc3)cc2CC1=O,140,-,0
C[C@@H]1CN([C@@H](C)CO)C(=O)c2cc(NC(=O)Nc3ccccc3)ccc2O[C@@H]1CN(C)C(=O)Nc1ccc(C(F)(F)F)cc1,102.0,0,0
N#CC(C#N)=C(N)/C(C#N)=C/c1cc(O)c(O)c(O)c1,0,76.2,0
Cc1ccc(S(=O)(=O)N(C)CC(=O)Nc2ccccc2Sc2ccccc2)cc1,0,-,0
COc1ccc(NC(=O)Nc2ccc3c(c2)CC(=O)N([C@H](C)CO)C[C@H](C)[C@H](CN(C)Cc2ccc(C(=O)Nc4ccccc4N)cc2)O3)cc1,127,-,0
C[C@H](CO)N1C[C@H](C)[C@H](CN(C)S(=O)(=O)c2cccs2)Oc2ccc(NC(=O)Nc3ccc(F)cc3)cc2C1=O,0,0,0
c1ccc(C(c2ccccc2)N2CCN(CCCc3c[nH]c4ccccc34)CC2)cc1,116,0,0
C[C@H](CO)N1C[C@H](C)[C@H](CN(C)Cc2ccc(C(=O)Nc3ccccc3N)cc2)Oc2ccc(NC(=O)Nc3ccc(C(F)(F)F)cc3)cc2C1=O,0,-,0
C[C@@H]1CN([C@H](C)CO)C(=O)c2cc(NC(=O)Nc3ccccc3)ccc2O[C@@H]1CN(C)C(=O)Nc1ccc(C(F)(F)F)cc1,86.7,0,0
Cc1cc2nnc(SCC(=O)Nc3sc4c(c3C#N)CCC4)n2c2ccccc12,0,-,0
N#CC(C#N)=C(N)Nc1ccccc1,0,0,0
COc1ccc(C=Nc2ccc(Br)cc2)cc1,0,69.1,0
COC(=O)c1c(-c2ccccc2)csc1NC(=O)c1cc(-c2cccnc2)nc2ccccc12,104.2,-,0
